# Publication PMC8384837, “Expanding the binding specificity for RNA recognition by a PUF domain”
# Numbering of substitutions follows the chain as printed.
# What was measured:
# Assay in all cases: yeast three-hybrid, YBZ-1, SC-Leu-His + 0.5 mM 3-AT, 4 days
# Settings in all cases: tags: N-Gal4 AD-HA kept; label: inside an RPR1-promoter hybrid RNA with tandem MS2 sites; ssRNA
# [1] = target: T1, PUM1 PUF domain R6-AFS (Homo sapiens, UniProt Q14671 828-1176, N1043A;Y1044F;Q1047S)
# T1 sequence: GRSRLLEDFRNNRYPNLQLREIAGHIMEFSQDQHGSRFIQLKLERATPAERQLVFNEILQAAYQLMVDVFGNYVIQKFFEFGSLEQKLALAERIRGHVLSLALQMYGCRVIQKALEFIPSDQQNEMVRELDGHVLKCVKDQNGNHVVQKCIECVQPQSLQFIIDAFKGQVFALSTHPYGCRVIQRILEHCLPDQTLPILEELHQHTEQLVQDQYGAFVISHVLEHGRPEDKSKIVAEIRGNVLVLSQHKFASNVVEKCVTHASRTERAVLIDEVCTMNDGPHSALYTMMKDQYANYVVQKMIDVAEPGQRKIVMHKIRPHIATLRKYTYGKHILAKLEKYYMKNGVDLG
# Procedure, shortened: (§1)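 The interaction score is the log change in how often each variant appears, from input to selection. Frequencies came from PCR-amplified, Illumina-sequenced repeat regions of Pumilio-1 PUF domain libraries grown in strain YBZ-1 (LexA–MS2 coat fusion, HIS3 reporter) alongside matching RNA elements. Input plates were SC-Leu and selection plates were SC-Leu-His + 0.5 mM 3-AT, each for four days, and the log2 calculation used a pseudocount of 1 where a variant was absent.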
# [2] = target: T2, PUM1 PUF domain R6-VFT (Homo sapiens, UniProt Q14671 828-1176, N1043V;Y1044F;Q1047T)
# T2 sequence: T1 sequence with A216V, S220T
# Procedure, shortened: as §1
# [3] = target: PUM1 PUF domain R1-RQQ (Homo sapiens, UniProt Q14671 828-1176, S863R;R864Q)
# Procedure, shortened: as §1
# [4] = target: PUM1 PUF domain R1-RNS (Homo sapiens, UniProt Q14671 828-1176, S863R;R864N;Q867S)
# Procedure, shortened: as §1
# [5] = target: PUM1 PUF domain R1-YAR (Homo sapiens, UniProt Q14671 828-1176, S863Y;R864A;Q867R)
# Procedure, shortened: as §1
# [6] = target: PUM1 PUF domain R3-ARP (Homo sapiens, UniProt Q14671 828-1176, C935A;Q939P)
# Procedure, shortened: as §1
# [7] = target: PUM1 PUF domain R4-TRQ (Homo sapiens, UniProt Q14671 828-1176, N971T;H972R)
# Procedure, shortened: as §1
# [8] = target: PUM1 PUF domain R4-EYD (Homo sapiens, UniProt Q14671 828-1176, N971E;H972Y;Q975D)
# Procedure, shortened: as §1
# [9] = target: PUM1 PUF domain R3-PWF (Homo sapiens, UniProt Q14671 828-1176, C935P;R936W;Q939F)
# Procedure, shortened: as §1
# [10] = target: PUM1 PUF domain R3-SRG (Homo sapiens, UniProt Q14671 828-1176, C935S;Q939G)
# Procedure, shortened: as §1
# [11] = target: PUM1 PUF domain R5-TQG (Homo sapiens, UniProt Q14671 828-1176, C1007T;R1008Q;Q1011G)
# Procedure, shortened: as §1
# [12] = target: PUM1 PUF domain R4-EFG (Homo sapiens, UniProt Q14671 828-1176, N971E;H972F;Q975G)
# Procedure, shortened: as §1
# [13] = target: PUM1 PUF domain R5-KNG (Homo sapiens, UniProt Q14671 828-1176, C1007K;R1008N;Q1011G)
# Procedure, shortened: as §1
# [14] = target: PUM1 PUF domain R7-KWH (Homo sapiens, UniProt Q14671 828-1176, S1079K;N1080W;E1083H)
# Procedure, shortened: as §1
# [15] = target: PUM1 PUF domain R3-RTG (Homo sapiens, UniProt Q14671 828-1176, C935R;R936T;Q939G)
# Procedure, shortened: as §1
# [16] = target: PUM1 PUF domain R3-RIK (Homo sapiens, UniProt Q14671 828-1176, C935R;R936I;Q939K)
# Procedure, shortened: as §1
# [17] = target: PUM1 PUF domain R3-RQL (Homo sapiens, UniProt Q14671 828-1176, C935R;R936Q;Q939L)
# Procedure, shortened: as §1
# [18] = target: PUM1 PUF domain R3-LCR (Homo sapiens, UniProt Q14671 828-1176, C935L;R936C;Q939R)
# Procedure, shortened: as §1
# [19] = target: PUM1 PUF domain R3-IFE (Homo sapiens, UniProt Q14671 828-1176, C935I;R936F;Q939E)
# Procedure, shortened: as §1
# [20] = target: PUM1 PUF domain R5-KQG (Homo sapiens, UniProt Q14671 828-1176, C1007K;R1008Q;Q1011G)
# Procedure, shortened: as §1
sequence,measurement,setting,value
GGCUAGAACUAGUGGAUCCCCCGGCGCCCGGCGGCUCGAGCCCGGGUAAGUGAAAAUAGUCUGCAUGCCGCCGGGCGCCAUGCCUGCAGGUCGACUCUAGAAAACAUG,binding signal,[1],3.01 log2 enrichment (interaction score)
same,binding signal,[2],6.61 log2 enrichment (interaction score)
GGCUAGAACUAGUGGAUCCCCCGGCGCCCGGCGGCUCGAGCCCGGGUAAGUGUAAAUCGUCUGCAUGCCGCCGGGCGCCAUGCCUGCAGGUCGACUCUAGAAAACAUG,binding signal,[3],3.45 log2 enrichment (interaction score)
same,binding signal,[4],2.4 log2 enrichment (interaction score)
same,binding signal,[5],6.19 log2 enrichment (interaction score)
GGCUAGAACUAGUGGAUCCCCCGGCGCCCGGCGGCUCGAGCCCGGGUAAGUGUAAAUAGUCUGCAUGCCGCCGGGCGCCAUGCCUGCAGGUCGACUCUAGAAAACAUG,binding signal,[6],4.92 log2 enrichment (interaction score)
same,binding signal,[1],1.74 log2 enrichment (interaction score)
same,binding signal,[7],4.68 log2 enrichment (interaction score)
same,binding signal,[8],2.77 log2 enrichment (interaction score)
same,binding signal,[9],3.15 log2 enrichment (interaction score)
same,binding signal,[10],4.45 log2 enrichment (interaction score)
same,binding signal,[2],2.21 log2 enrichment (interaction score)
same,binding signal,[11],0.76 log2 enrichment (interaction score)
same,binding signal,[12],3.99 log2 enrichment (interaction score)
GGCUAGAACUAGUGGAUCCCCCGGCGCCCGGCGGCUCGAGCCCGGGUAAGUGUUAAUAGUCUGCAUGCCGCCGGGCGCCAUGCCUGCAGGUCGACUCUAGAAAACAUG,binding signal,[13],4.33 log2 enrichment (interaction score)
GGCUAGAACUAGUGGAUCCCCCGGCGCCCGGCGGCUCGAGCCCGGGUAAGUGUGAAUAGUCUGCAUGCCGCCGGGCGCCAUGCCUGCAGGUCGACUCUAGAAAACAUG,binding signal,[11],2.63 log2 enrichment (interaction score)
GGCUAGAACUAGUGGAUCCCCCGGCGCCCGGCGGCUCGAGCCCGGGUAAGUGUAAAUGGUCUGCAUGCCGCCGGGCGCCAUGCCUGCAGGUCGACUCUAGAAAACAUG,binding signal,[4],0.7 log2 enrichment (interaction score)
GGCUAGAACUAGUGGAUCCCCCGGCGCCCGGCGGCUCGAGCCCGGGUAAGUCUAAAUAGUCUGCAUGCCGCCGGGCGCCAUGCCUGCAGGUCGACUCUAGAAAACAUG,binding signal,[14],5.07 log2 enrichment (interaction score)
GGCUAGAACUAGUGGAUCCCCCGGCGCCCGGCGGCUCGAGCCCGGGUAAGUAUAAAUAGUCUGCAUGCCGCCGGGCGCCAUGCCUGCAGGUCGACUCUAGAAAACAUG,binding signal,[14],2.68 log2 enrichment (interaction score)
GGCUAGAACUAGUGGAUCCCCCGGCGCCCGGCGGCUCGAGCCCGGGUAAGUGUAAAUUGUCUGCAUGCCGCCGGGCGCCAUGCCUGCAGGUCGACUCUAGAAAACAUG,binding signal,[5],5.79 log2 enrichment (interaction score)
GGCUAGAACUAGUGGAUCCCCCGGCGCCCGGCGGCUCGAGCCCGGGUAAGUGUAAUUAGUCUGCAUGCCGCCGGGCGCCAUGCCUGCAGGUCGACUCUAGAAAACAUG,binding signal,[6],1.4 log2 enrichment (interaction score)
same,binding signal,[15],2.9 log2 enrichment (interaction score)
same,binding signal,[9],1.18 log2 enrichment (interaction score)
same,binding signal,[16],2.73 log2 enrichment (interaction score)
same,binding signal,[17],3.54 log2 enrichment (interaction score)
same,binding signal,[18],1.28 log2 enrichment (interaction score)
GGCUAGAACUAGUGGAUCCCCCGGCGCCCGGCGGCUCGAGCCCGGGUAAGUGUAAGUAGUCUGCAUGCCGCCGGGCGCCAUGCCUGCAGGUCGACUCUAGAAAACAUG,binding signal,[6],1.52 log2 enrichment (interaction score)
same,binding signal,[19],5.39 log2 enrichment (interaction score)
same,binding signal,[10],2.65 log2 enrichment (interaction score)
same,binding signal,[18],3.54 log2 enrichment (interaction score)
GGCUAGAACUAGUGGAUCCCCCGGCGCCCGGCGGCUCGAGCCCGGGUAAGUGUAUAUAGUCUGCAUGCCGCCGGGCGCCAUGCCUGCAGGUCGACUCUAGAAAACAUG,binding signal,[12],1.18 log2 enrichment (interaction score)
GGCUAGAACUAGUGGAUCCCCCGGCGCCCGGCGGCUCGAGCCCGGGUAAGUGUCAAUAGUCUGCAUGCCGCCGGGCGCCAUGCCUGCAGGUCGACUCUAGAAAACAUG,binding signal,[13],2.59 log2 enrichment (interaction score)
same,binding signal,[20],3.41 log2 enrichment (interaction score)
